# Results filed as inconclusive are left out. For some assays here: Entries with a potency or affinity are not part of this list. Some of the results follow. Active and inactive are the calls of the source.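 Rule for the calls, unless noted: active = GFP response above 150% of the DMSO level; inconclusive = fewer than 70 events counted for a yeast strain; inactive = the rest.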
# Tests used:
# [1] = target: Cell division control protein 42 homolog (Homo sapiens) (UniProt P60953); experiment: inhibition of fluorescent GTP binding to constitutively active Cdc42 – biochemical, multiplex bead flow cytometry, Bodipy-FL-GTP, dose response (AID 1333;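 active = fitted half-maximal concentration within the tested dose range, moderate curve steepness, a statistically real signal drop, and little compound fluorescence or tag-binding interference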)
# [2] = target: Cell division control protein 42 homolog (Homo sapiens) (UniProt P60953); experiment: inhibition of fluorescent GTP binding to wildtype Cdc42 – biochemical, multiplex bead flow cytometry, Bodipy-FL-GTP, dose response (AID 1334;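 active = fitted half-maximal concentration within the tested range, moderate curve steepness, significant signal drop, and little compound fluorescence or bead-linkage interference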); settings: bead-based flow cytometry, Bodipy-FL-GTP binding to GST-Cdc42; at 100 µM (top of the series) unless noted
# [3] = target: GTPase HRas (Homo sapiens) (UniProt P01112); experiment: Ras wt fluorescent GTP loading blockade – biochemical, wildtype, multiplex bead flow cytometry, dose response (AID 1335;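 active = fitted half-maximal concentration within 10 nM to 100 µM, steepness 0.5 to 2, significant signal drop, low assay interference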); settings: bead-based flow cytometry, Bodipy-GTP binding to GST-Ras; at 100 µM (top of the series) unless noted
# [4] = test system: Ras-related protein Rab-7a (dog), GTP binding; experiment: blockers of fluorescent GTP binding to Rab7 – biochemical, wildtype, multiplex bead flow cytometry, dose response (AID 1336; call rule not given here)
# [5] = target: Ras-related C3 botulinum toxin substrate 1 (Homo sapiens) (UniProt P63000); experiment: inhibition of wildtype Rac1 nucleotide loading – biochemical, multiplex bead flow cytometry, dose response (AID 1340;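 active = dose curve with midpoint inside tested range, moderate steepness, plateau gap beyond fit error, low compound glow and bead-link interference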); settings: GST-Rac1 beads, Bodipy-FL-GTP binding; at 100 µM (top of the series) unless noted
# [6] = target: GTPase HRas (Homo sapiens) (UniProt P01112); experiment: blockade of GTP loading onto mutant Ras – biochemical, activated mutant, multiplex bead flow cytometry, dose response (AID 1341;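 active = dose-response curve with midpoint inside the tested range, moderate steepness, significant amplitude and little compound fluorescence or bead-attachment interference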;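 note: GST-tagged constitutively activated Ras mutant immobilized on beads and multiplexed with other GTPases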)
# [7] = hit retest on RPL19A-GFP reporter strain – cell-based, S. cerevisiae, flow cytometry, cherry picks, mother/daughter gates, confirmation (AID 2270;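 active = GFP response below 50% of the DMSO control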); settings: 3 h, at 10 µM, stronger effect = lower value, 100 = same GFP as DMSO wells
# [8] = yeast TOR pathway reporter LAP4-GFP change – cell-based, cherry picks, flow cytometry, mother/daughter gates, confirmation (AID 2271;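 active = GFP response above 150% of the DMSO control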;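 note: ratio of sample to DMSO plate mean so 100% equals DMSO level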); settings: S. cerevisiae LAP4-GFP strain, 3 h, at 10 µM, stronger effect = higher value, 100 means same as DMSO control
# [9] = TOR pathway reporter MEP2-GFP, retest of hits – S. cerevisiae, flow cytometry GFP, cherry picks, confirmation (AID 2272;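 active = GFP response above 150% of the DMSO control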;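 note: ratio of well signal to plate DMSO mean so 100% equals DMSO level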); settings: S. cerevisiae MEP2-GFP strain, 3 h, at 10 µM, stronger effect = higher value
# [10] = yeast AGP1-GFP fluorescence change, single-dose – cell-based, flow cytometry, S. cerevisiae, cherry picks, confirmation (AID 2273);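 note: median GFP channel fluorescence over the whole cell population gate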; settings: S. cerevisiae AGP1-GFP strain, 3 h, at 10 µM
# [11] = TOR pathway CIT2 reporter hit retest – S. cerevisiae, GFP fusion, cherry picks, mother/daughter gates, confirmation (AID 2274); settings: S. cerevisiae CIT2-GFP strain, flow cytometry, 3 h, at 10 µM, stronger effect = higher value
# [12] = rapamycin-like changes in RPL19A-GFP expression – cell-based, S. cerevisiae, multiplex flow cytometry, primary screen (AID 1862; in the data active = percent of DMSO control GFP below about 86%;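 note: lower values mimic rapamycin by blocking the RPL19A rise seen in DMSO cells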); settings: S. cerevisiae RPL19A-GFP strain, flow cytometry fluorescence, 3 h; at 10 µM; stronger effect = lower value
# [13] = TOR pathway GLN3 branch reporter MEP2-GFP changes – S. cerevisiae, multiplex flow cytometry, primary screen (AID 1867;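 active = GFP response, as percent of the DMSO control, above the screen-wide mean plus 3 SD, about 139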;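 note: median GFP channel fluorescence of barcode-gated MEP2-GFP cells measured by flow cytometry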); settings: S. cerevisiae MEP2-GFP strain, 3 h, at 10 µM, stronger effect = higher value, 100% means same as DMSO wells
# [14] = TOR pathway RTG branch CIT2 reporter changes – S. cerevisiae, GFP fusion, multiplex flow cytometry, primary screen (AID 1870;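 active = percent response above a set limit, the screen-wide mean plus 3 SD, cut at about 130% in these data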;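 note: barcoded CIT2-GFP strain pooled with four other GFP strains with rapamycin as positive control; median GFP fluorescence per well over plate mean of DMSO wells so 100% = DMSO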); settings: S. cerevisiae CIT2-GFP expression, 3 h, at 10 µM, stronger effect = higher value
# [15] = TOR pathway LAP4-GFP level changes – S. cerevisiae, multiplex flow cytometry, primary screen (AID 1873;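 active = GFP signal, as percent of the solvent control, above the screen mean plus 3 SD, about 149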); settings: S. cerevisiae LAP4-GFP expression, 3 h, at 10 µM, stronger effect = higher value
# [16] = yeast AGP1-GFP level changes, GLN3 branch – cell-based, multiplex flow cytometry, S. cerevisiae, primary screen (AID 1887;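 active = GFP signal above the screen-wide mean plus 3 SD, that is over about 124.5% of the solvent control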;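 note: AGP1-GFP fusion strain of S. cerevisiae within a five-strain barcoded multiplex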); settings: 3 h, at 10 µM, stronger effect = higher value
# [17] = reduced mouse 2C T cell binding to pMHC/ICAM-1 vesicles – MLPCN validation set, flow cytometry, LFA-1/ICAM-1 modulator project, pilot screen (AID 2523;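 active = response below a set limit, under 55% cells CD8-positive and vesicle-bound, and CD8 cells' 90th-percentile brightness under 279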;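 for vesicle binding response: mean PE anti-B7-1 fluorescence of CD8+ cells relative to row control; 100% = QL9-loaded vesicles with DMSO vehicle in the same plate row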); settings: 2C mouse CD8+ T cells, at 7 µM, stronger effect = lower value; double positive events: measured here: CD8+/vesicle+ event percentage
# [18] = target: Integrin beta-1 (Homo sapiens) + Integrin alpha-4 (Homo sapiens) (UniProt P13612+P05556); experiment: alpha4beta1 integrin LIBS antibody binding reduction – U937 cells, HUTS-21 mAb, flow cytometry, validation set, VLA-4 allosteric modulator project, pilot screen (AID 2674;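 active = inhibition above 50%, about 3 SD of the validation set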;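 note: antibody binding induced by the VLA-4 ligand LDV present at three times its Kd; 0% = LDV ligand with antibody and no compound and 100% = antibody without LDV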); settings: HUTS-21 LIBS mAb binding, at 6.7 µM, stronger effect = higher value, binding induced by LDV ligand
# [19] = calorie-restriction mimetic ROS inhibitors, yeast – validation compound set, pilot screen (AID 2706;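 active = superoxide response below 65% of plate, a cut near 3 SD across the whole screen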;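 note: yeast exposed to compound for one week at 30 degrees C before staining; 100% = mean of all compound wells on the same plate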); settings: S. cerevisiae aging, superoxide DHE fluorescence; at 10 µM; stronger effect = lower value
# [20] = target: Beta-adrenergic receptor kinase 1 (Homo sapiens) (UniProt P25098); experiment: GRK2 binders displacing RNA aptamer, biochemical, validation, human GRK2, bead flow cytometry (AID 488806;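 active = aptamer binding inhibition above 30%, about 3 SD of noise from non-fluorescent compounds; inactive = inhibition at or below 30%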); settings: bead-bound GRK2, FAM-aptamer displacement, at 10 µM, stronger effect = higher value
# [21] = target: Beta-2 adrenergic receptor (Homo sapiens) (UniProt P07550); experiment: agonist-induced loss of surface beta2AR – cell-based, FAP fluorogen, flow cytometry, validation set, pilot screen (AID 504459;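 active = percent response above 42, roughly 3 SD of non-fluorescent test compounds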;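 note: agonist-driven loss of surface beta2AR via internalization measured by FAP dye flow cytometry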); settings: Am2.2-beta2AR cells, at 10 µM, stronger effect = higher value
# [22] = target: AP-2 complex subunit beta (Homo sapiens) (UniProt P63010); experiment: beta-arrestin/AP2 interaction blockers – biochemical, validation set, GST-AP2 beads, flow cytometry, pilot screen (AID 504541;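 active = inhibition above 54%, about 3 SD of non-fluorescent compounds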;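 note: AP2 carries R879A mutation and is captured from E. coli lysate; bead-bound FITC arrestin peptide fluorescence measuring arrestin peptide binding to AP2; 0% = DMSO wells and 100% = excess unlabeled arrestin peptide control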); settings: FITC arrestin peptide, at 10 µM, stronger effect = higher value, AP2 beta2 appendage fragment, R879A mutant
# [23] = cytosolic pH regulators acting via V-ATPase – S. cerevisiae, pHLuorin, HTS validation (AID 504600; in the data active = response above about 15%;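 note: plate controls were DMSO for no effect and reference compound for full effect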); settings: V-ATPase proton transport, at 10 µM, stronger effect = higher value
# [24] = test system: anti-desmoglein-3 scFv antibody binding to human DSG3; experiment: blockers of pathogenic pemphigus antibody–desmoglein-3 binding – biochemical, validation compound set, bead-based, flow cytometry, pilot screen (AID 588368;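 active = binding below the plate cutoff, the plate median minus 3 SD, with a reading above zero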;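 note: signal is the median channel fluorescence of bead-bound GFP antibody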); settings: Protein G beads, DSG3-Fc, scFv-GFP binding, at 10 µM, stronger effect = lower value
# [25] = Nile Red efflux blockade in pump-expressing yeast – validation compound set, multiplex, phenotypic, pilot screen (AID 588506;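 active = efflux inhibition above 0.42, the validation set average plus 4 SD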;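 note: Nile Red retained in cells so higher fluorescence means more efflux inhibition; 0 = negative control wells and 1 = enniatin B 25 µM full block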); settings: S. cerevisiae pump-expressing triplex, Nile Red efflux flow cytometry; at 10 µM; stronger effect = higher value; the pumps come from Candida albicans
# [26] = target: ATP-binding cassette sub-family B member 6 (Homo sapiens) (UniProt Q9NP58); experiment: blockers of ABCB6-driven porphyrin uptake – K562-ABCB6 cells, flow cytometry, validation set, pilot screen (AID 588550;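 active = inhibition above the screen-wide mean plus 3 SD, about 51%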;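 note: 0% = DMSO wells and 100% = benzethonium chloride 70 µM positive control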); settings: K562-ABCB6 porphyrin accumulation, 1 h, at 10 µM, stronger effect = higher value
# [27] = AML differentiation inducers, ER-HoxA9 marrow cells – cell-based, GFP/MAC1 double positive, flow cytometry, validation set, primary screen (AID 588685;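 active = differentiation response of at least 50%, scaled between solvent and reference control, from cells with both markers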;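 note: compound exposure lasts four days before antibody staining and flow analysis; 0% = DMSO wells and 100% = 5 µM fulvestrant positive control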); settings: stronger effect = higher value, normalized: vehicle 0, fulvestrant 100
# [28] = target: Regulator of G-protein signaling 16 (Homo sapiens) (UniProt O15492); experiment: small molecules altering RGS protein interactions with GNAO1 – biochemical, multiplexed beads, flow cytometry, RGS4/7/8/16/19, primary screen (AID 1504); settings: multiplexed bead flow cytometry, measured here: RGS16 interaction, at 10 µM;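 note: fluorescently labeled Galpha-o bound to GDP with aluminium fluoride binding biotinylated RGS beads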
# [29] = target: Regulator of G-protein signaling 19 (Homo sapiens) (UniProt P49795); experiment: as above; settings: multiplexed bead flow cytometry, measured here: RGS19 interaction, at 10 µM
# [30] = target: Regulator of G-protein signaling 7 (Homo sapiens) (UniProt P49802); experiment: as above; settings: multiplexed bead flow cytometry, measured here: RGS7 interaction, at 10 µM
# [31] = target: Regulator of G-protein signaling 8 (Homo sapiens) (UniProt P57771); experiment: as above; settings: multiplexed bead flow cytometry, measured here: RGS8 interaction, at 10 µM
# [32] = green-channel fluorescence artefact in S. cerevisiae – s288c strain, artefact control for yeast TOR pathway GFP screen, dose response (AID 2757;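 active = fluorescence span over the dose series, or activity score, above about 33, limit read from the data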;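 note: thousands of bead-calibrated equivalent soluble fluorophore molecules from median cell fluorescence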); settings: 520 nm autofluorescence, flow cytometry, 3 h, at 33 µM, stronger effect = higher value, zero means same as solvent-only cells
# [33] = measured here: daughter cell gate
# [34] = measured here: mother cell gate
# [35] = measured here: daughter cell gate response
# [36] = measured here: mother cell gate response
# Cell division control protein 42 homolog (Homo sapiens), sequence (P60953 whole entry, looked up): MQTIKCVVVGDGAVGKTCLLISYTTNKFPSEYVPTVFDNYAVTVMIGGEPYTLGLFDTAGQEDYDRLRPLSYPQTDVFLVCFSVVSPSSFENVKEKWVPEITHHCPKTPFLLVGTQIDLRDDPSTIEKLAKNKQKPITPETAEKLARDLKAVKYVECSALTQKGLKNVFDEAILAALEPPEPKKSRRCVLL
# GTPase HRas (Homo sapiens), sequence (P01112 whole entry, looked up): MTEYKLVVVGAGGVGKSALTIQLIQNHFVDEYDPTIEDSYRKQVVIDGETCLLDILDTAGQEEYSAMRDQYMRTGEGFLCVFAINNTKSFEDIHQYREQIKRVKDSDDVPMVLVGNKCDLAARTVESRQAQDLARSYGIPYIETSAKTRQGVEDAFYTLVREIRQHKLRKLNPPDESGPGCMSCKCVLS
# Beta-2 adrenergic receptor (Homo sapiens), sequence (P07550 whole entry, looked up): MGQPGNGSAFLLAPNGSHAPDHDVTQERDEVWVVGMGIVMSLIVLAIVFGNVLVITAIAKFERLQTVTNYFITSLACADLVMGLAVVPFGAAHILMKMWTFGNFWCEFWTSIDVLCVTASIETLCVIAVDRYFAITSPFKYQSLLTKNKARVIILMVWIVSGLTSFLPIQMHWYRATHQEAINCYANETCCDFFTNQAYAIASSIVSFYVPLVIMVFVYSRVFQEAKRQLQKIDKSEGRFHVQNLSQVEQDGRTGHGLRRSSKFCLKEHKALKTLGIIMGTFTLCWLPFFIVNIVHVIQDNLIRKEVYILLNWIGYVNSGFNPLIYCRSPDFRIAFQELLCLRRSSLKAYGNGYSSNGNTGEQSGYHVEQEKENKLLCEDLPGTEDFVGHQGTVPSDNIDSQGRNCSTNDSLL
# AP-2 complex subunit beta (Homo sapiens), sequence (P63010 whole entry, looked up, the tested form may be a part, one chain of several): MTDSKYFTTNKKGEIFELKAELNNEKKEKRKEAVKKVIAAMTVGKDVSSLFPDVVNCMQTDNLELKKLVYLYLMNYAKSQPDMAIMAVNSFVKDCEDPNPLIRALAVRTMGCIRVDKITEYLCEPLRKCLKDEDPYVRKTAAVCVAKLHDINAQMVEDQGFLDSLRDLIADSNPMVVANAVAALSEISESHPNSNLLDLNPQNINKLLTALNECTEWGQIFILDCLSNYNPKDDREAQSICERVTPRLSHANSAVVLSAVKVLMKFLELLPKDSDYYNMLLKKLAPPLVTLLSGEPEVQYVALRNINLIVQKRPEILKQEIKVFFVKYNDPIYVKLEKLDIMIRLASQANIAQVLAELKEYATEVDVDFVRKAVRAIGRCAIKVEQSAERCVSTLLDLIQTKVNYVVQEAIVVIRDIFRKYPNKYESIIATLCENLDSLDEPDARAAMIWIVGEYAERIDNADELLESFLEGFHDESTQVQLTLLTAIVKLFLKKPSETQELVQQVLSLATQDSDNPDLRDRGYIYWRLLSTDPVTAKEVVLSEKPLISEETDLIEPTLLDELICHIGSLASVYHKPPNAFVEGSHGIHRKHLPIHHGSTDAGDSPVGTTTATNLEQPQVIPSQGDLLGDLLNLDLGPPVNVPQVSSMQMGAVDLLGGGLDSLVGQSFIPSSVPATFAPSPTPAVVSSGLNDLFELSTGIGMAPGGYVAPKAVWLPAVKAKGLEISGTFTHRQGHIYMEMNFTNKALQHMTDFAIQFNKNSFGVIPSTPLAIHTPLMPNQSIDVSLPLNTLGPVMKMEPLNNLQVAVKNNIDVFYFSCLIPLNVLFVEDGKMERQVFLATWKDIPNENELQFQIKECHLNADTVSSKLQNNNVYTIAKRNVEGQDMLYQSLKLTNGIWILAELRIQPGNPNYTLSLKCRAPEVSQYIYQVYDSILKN
# ATP-binding cassette sub-family B member 6 (Homo sapiens), sequence (Q9NP58 whole entry, looked up): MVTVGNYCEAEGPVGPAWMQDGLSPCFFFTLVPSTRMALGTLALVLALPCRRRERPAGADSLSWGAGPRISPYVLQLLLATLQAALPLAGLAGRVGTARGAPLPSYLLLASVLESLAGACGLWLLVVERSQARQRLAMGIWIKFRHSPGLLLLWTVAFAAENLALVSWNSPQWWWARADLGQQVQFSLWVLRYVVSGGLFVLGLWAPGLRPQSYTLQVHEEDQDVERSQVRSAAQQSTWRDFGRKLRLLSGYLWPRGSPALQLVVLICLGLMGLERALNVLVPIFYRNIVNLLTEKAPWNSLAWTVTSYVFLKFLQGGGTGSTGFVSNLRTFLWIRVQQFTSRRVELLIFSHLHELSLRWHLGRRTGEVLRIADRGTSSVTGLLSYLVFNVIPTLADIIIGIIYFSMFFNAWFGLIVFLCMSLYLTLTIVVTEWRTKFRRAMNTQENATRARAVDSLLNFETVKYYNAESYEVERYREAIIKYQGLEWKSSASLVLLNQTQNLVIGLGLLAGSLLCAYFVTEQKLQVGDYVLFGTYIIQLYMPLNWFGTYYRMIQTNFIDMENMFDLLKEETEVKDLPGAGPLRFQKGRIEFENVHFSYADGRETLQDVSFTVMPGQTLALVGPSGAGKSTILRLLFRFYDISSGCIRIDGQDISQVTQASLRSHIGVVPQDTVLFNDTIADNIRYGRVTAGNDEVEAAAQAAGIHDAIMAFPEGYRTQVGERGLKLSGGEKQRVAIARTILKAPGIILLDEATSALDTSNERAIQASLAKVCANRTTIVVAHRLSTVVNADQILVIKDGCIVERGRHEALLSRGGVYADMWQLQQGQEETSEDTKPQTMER
# Integrin beta-1 (Homo sapiens) + Integrin alpha-4 (Homo sapiens), sequence (P05556 whole entry, looked up): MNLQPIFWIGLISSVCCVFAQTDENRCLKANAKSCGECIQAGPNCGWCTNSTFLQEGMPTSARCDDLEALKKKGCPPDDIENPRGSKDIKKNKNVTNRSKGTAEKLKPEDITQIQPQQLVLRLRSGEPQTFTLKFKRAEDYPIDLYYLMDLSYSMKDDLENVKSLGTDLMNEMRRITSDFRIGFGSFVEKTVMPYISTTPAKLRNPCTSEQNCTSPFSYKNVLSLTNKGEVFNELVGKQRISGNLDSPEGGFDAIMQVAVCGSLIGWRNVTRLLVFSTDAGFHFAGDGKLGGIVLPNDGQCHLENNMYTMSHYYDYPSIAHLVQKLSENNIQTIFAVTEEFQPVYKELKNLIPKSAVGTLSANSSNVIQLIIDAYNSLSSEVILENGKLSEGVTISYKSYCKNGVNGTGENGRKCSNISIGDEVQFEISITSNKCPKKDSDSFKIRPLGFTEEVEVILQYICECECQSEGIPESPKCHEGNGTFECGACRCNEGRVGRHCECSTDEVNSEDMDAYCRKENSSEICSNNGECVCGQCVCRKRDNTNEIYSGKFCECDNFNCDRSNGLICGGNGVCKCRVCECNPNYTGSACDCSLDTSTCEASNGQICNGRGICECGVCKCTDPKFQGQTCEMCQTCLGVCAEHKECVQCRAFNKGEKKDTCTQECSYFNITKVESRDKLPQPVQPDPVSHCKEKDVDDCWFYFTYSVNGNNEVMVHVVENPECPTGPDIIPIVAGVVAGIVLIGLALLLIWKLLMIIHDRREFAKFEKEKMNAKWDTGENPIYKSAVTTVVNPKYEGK
# Integrin beta-1 (Homo sapiens) + Integrin alpha-4 (Homo sapiens), sequence (P13612 whole entry, looked up): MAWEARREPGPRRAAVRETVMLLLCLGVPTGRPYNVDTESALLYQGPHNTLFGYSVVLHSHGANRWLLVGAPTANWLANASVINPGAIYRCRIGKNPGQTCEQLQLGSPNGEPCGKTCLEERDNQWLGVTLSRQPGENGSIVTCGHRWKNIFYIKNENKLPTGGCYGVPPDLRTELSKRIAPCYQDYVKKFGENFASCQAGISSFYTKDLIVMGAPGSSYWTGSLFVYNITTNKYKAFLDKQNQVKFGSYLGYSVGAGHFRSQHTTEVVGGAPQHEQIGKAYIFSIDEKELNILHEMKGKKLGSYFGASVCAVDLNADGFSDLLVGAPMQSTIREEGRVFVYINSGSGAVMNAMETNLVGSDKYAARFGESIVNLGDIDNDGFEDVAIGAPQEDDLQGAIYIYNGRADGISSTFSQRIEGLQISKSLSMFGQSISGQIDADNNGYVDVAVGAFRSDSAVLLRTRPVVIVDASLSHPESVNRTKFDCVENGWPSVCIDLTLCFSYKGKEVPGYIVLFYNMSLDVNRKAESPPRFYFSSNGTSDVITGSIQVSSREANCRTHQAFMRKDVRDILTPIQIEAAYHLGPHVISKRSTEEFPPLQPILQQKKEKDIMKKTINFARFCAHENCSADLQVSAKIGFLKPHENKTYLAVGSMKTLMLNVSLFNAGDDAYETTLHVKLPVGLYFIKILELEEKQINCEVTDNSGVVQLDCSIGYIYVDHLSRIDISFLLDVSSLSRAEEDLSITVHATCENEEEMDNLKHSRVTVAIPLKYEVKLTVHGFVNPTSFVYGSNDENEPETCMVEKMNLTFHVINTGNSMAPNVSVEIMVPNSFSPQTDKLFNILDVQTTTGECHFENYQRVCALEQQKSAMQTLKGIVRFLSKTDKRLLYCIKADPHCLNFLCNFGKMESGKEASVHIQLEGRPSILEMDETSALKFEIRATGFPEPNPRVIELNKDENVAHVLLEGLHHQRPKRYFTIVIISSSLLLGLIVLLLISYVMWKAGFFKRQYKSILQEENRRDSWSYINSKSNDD
structure (smiles),measurement,setting,value
CN(C)c1ccc(/C=C/C(=O)c2cccc(Br)c2)cc1,outcome,[1],inactive
same,"fluorescence, percent of control (lower = inhibition)",[2],120%
same,"GTP binding, percent of control",[3],213%
same,outcome,[4],inactive
same,"GTP binding signal, raw median fluorescence (lower = inhibition) (MCF (arbitrary fluorescence units))",[5],225
same,outcome,[6],inactive
same,GFP response vs DMSO,[7],104% (inactive)
same,GFP response vs DMSO,[7]; [33],105%
same,GFP response vs DMSO,[7]; [34],104%
same,GFP response relative to DMSO,[8],99.5% (inactive)
same,GFP response relative to DMSO,[8]; [35],97.5%
same,GFP response relative to DMSO,[8]; [36],102%
same,GFP response vs DMSO,[9],112% (inactive)
same,"GFP response, % of DMSO",[10],94% (inactive)
same,"GFP response, % of DMSO",[11],98.8% (inactive)
same,"GFP response, % of DMSO",[11]; [33],97.4%
same,"GFP response, % of DMSO",[11]; [34],98.1%
CCOc1nnc(C)c2c(C)n(-c3cccc(OC)c3)nc12,outcome,[1],inactive
same,"fluorescence, percent of control (lower = inhibition)",[2],55.9%
same,"GTP binding, percent of control",[3],67.2%
same,outcome,[4],inactive
same,"GTP binding signal, raw median fluorescence (lower = inhibition) (MCF (arbitrary fluorescence units))",[5],194
same,outcome,[6],inactive
same,GFP response vs DMSO,[7],104% (inactive)
same,GFP response vs DMSO,[7]; [33],102%
same,GFP response vs DMSO,[7]; [34],106%
same,GFP response relative to DMSO,[8],98.7% (inactive)
same,GFP response relative to DMSO,[8]; [35],98.7%
same,GFP response relative to DMSO,[8]; [36],100%
same,GFP response vs DMSO,[9],102% (inactive)
same,"GFP response, % of DMSO",[10],99.8% (inactive)
same,"GFP response, % of DMSO",[11],108% (inactive)
same,"GFP response, % of DMSO",[11]; [33],105%
same,"GFP response, % of DMSO",[11]; [34],109%
O=C(NC1CCCCC1)c1cc([N+](=O)[O-])[nH]n1,outcome,[1],inactive
same,"fluorescence, percent of control (lower = inhibition)",[2],37.3%
same,"GTP binding, percent of control",[3],80.1%
same,outcome,[4],inactive
same,outcome,[6],inactive
COc1cc2c(cc1OC)-c1cc(NC3CCCCCC3)nc(=O)n1CC2,outcome,[1],inactive
same,"fluorescence, percent of control (lower = inhibition)",[2],34.3%
same,"GTP binding, percent of control",[3],69.8%
same,outcome,[4],inactive
same,"GTP binding signal, raw median fluorescence (lower = inhibition) (MCF (arbitrary fluorescence units))",[5],145
same,outcome,[6],inactive
same,percent of DMSO control GFP,[12],100% (inactive)
same,GFP response vs DMSO,[13],100% (inactive)
same,percent response of DMSO control,[14],109% (inactive)
same,GFP response vs DMSO,[15],94.7% (inactive)
same,"GFP response, % of DMSO",[16],95.9% (inactive)
same,double positive events,[17],62.4%
same,vesicle binding response,[17],601% (inactive)
same,inhibition,[18],-22.2% (inactive)
same,superoxide response (% of plate),[19],98.3% (inactive)
same,aptamer binding inhibition,[20],0% (inactive)
same,response,[21],-1.14% (inactive)
same,inhibition,[22],17% (inactive)
same,response,[23],-1.05% (inactive)
same,binding (% of control),[24],107% (inactive)
same,efflux inhibition (fraction of control),[25],0.21 (inactive)
same,inhibition,[26],-6% (inactive)
same,differentiation response,[27],7.09% (inactive)
O=C(C#Cc1cccc([N+](=O)[O-])c1)c1ccccc1,outcome,[1],inactive
same,"fluorescence, percent of control (lower = inhibition)",[2],31.6%
same,"GTP binding, percent of control",[3],81%
same,outcome,[4],inactive
same,"GTP binding signal, raw median fluorescence (lower = inhibition) (MCF (arbitrary fluorescence units))",[5],245
same,outcome,[6],inactive
same,GFP response vs DMSO,[7],94.1% (inactive)
same,GFP response vs DMSO,[7]; [33],98%
same,GFP response vs DMSO,[7]; [34],88%
same,GFP response relative to DMSO,[8],190% (active)
same,GFP response relative to DMSO,[8]; [35],167%
same,GFP response relative to DMSO,[8]; [36],178%
same,GFP response vs DMSO,[9],133% (inactive)
same,"GFP response, % of DMSO",[10],113% (inactive)
same,"GFP response, % of DMSO",[11],101% (inactive)
same,"GFP response, % of DMSO",[11]; [33],104%
same,"GFP response, % of DMSO",[11]; [34],91%
CN(c1ccccc1)c1ccc(/C=c2\s/c(=C(/C#N)C(=O)C(C)(C)C)n(Cc3ccco3)c2=O)cc1,outcome,[1],inactive
same,"fluorescence, percent of control (lower = inhibition)",[2],160%
same,"GTP binding, percent of control",[3],157%
same,outcome,[4],inactive
same,"GTP binding signal, raw median fluorescence (lower = inhibition) (MCF (arbitrary fluorescence units))",[5],180
same,outcome,[6],inactive
same,RGS16–Galpha-o binding response,[28],551%
same,RGS19–Galpha-o binding response,[29],4650%
same,RGS7–Galpha-o binding response,[30],421%
same,RGS8–Galpha-o binding response,[31],134%
same,GFP response vs DMSO,[7],118% (inactive)
same,GFP response vs DMSO,[7]; [33],118%
same,GFP response vs DMSO,[7]; [34],116%
same,GFP response relative to DMSO,[8],235% (active)
same,GFP response relative to DMSO,[8]; [35],240%
same,GFP response relative to DMSO,[8]; [36],231%
same,GFP response vs DMSO,[9],309% (active)
same,"GFP response, % of DMSO",[10],126% (inactive)
same,"GFP response, % of DMSO",[11],231% (active)
same,"GFP response, % of DMSO",[11]; [33],229%
same,"GFP response, % of DMSO",[11]; [34],230%
same,fluorescence change (kMESF span),[32],19.9 (inactive)

# Source: PubChem BioAssay
